Some of the results follow. A number with no mark means an inactive call. Activity calls are given as the source filed them. No stated cut-off is given here; in the data, active means IC50 below about 9 µM; inactive means the rest.
assay: binders of control antibody PGV04, dose response, counter-screen for PG9 antibody binder project, biochemical, TR-FRET, distinct HIV envelope site (AID 651937); conditions: TR-FRET binding to control antibody PGV04

Row | Compound | IC50
1 | O=C(Oc1ccccc1)Oc1ccc2c(c1)oc(=O)c1ccccc12 | 2.5 µM (active)
2 | S=c1[nH]c2ccccc2c2ccccc12 | 36.4 µM
3 | CC1(C)Cc2ccccc2-c2[nH]c(=S)[nH]c(=O)c21 | 38.1 µM
4 | COC(=O)C1=C(C)N(Cc2ccccc2C(F)(F)F)C(=NCc2ccc(OC)cc2)NC1c1cccc(C(F)(F)F)c1 (configuration not stated) | > 67 µM
5 | Cc1cccc(Nc2nc3c(S(=O)(=O)c4ccccc4)nnn3c3ccccc23)c1C | 2.86 µM (active)
6 | COc1ccc(-c2c(C)nn3c(N4CCC(C(=O)N5CCCCC5)CC4)cc(C)nc23)cc1OC | 56.5 µM
7 | O=C(Nc1nnc(-c2ccccc2F)s1)c1ccccc1F | 14.3 µM

From PubChem BioAssay AID651937 (The Scripps Research Institute Molecular Screening Center, 2012)
